Where “and” joins values, the source holds several entries; their conditions need not be identical. Identical values can stand only once. For part of these data: Results with a measured potency or affinity are listed apart. Calls of active or inactive are those of the source. Unless noted, no rule for the calls is given here.
How the values were obtained:
[1] = blockers of polyQ-driven CASP3 activation – cell-based (AID 1583); conditions: polyglutamine-induced caspase-3 activation, cell assay; stronger effect = higher value;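 tested at 10 µM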
[2] = yeast 75Q aggregation reduction – 75Q-TubU reporter (AID 1593); conditions: Yeast 75Q polyglutamine aggregation reporter
[3] = restoration of touch response, mutant HTT neurons – whole organism, C. elegans mechanosensory neurons, N-terminal huntingtin (AID 1599); conditions: C. elegans polyQ-huntingtin mechanosensory neurons, stronger effect = higher value
[4] = blockers of cytochrome c efflux from mitochondria – biochemical, purified mitochondria (AID 1603); conditions: stronger effect = lower value;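 also: mouse liver mitochondria challenged with calcium chloride; signal normalized to the plate average as 100%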
[5] = polyglutamine aggregate formation blockers (AID 1604); conditions: polyglutamine-induced protein aggregation inhibition assay; stronger effect = higher value; tested at 2.5 µM
[6] = glutamate transport activators, MN-1 cells, MN-1 cell line (AID 1612); conditions: MN-1 motor neuron cells, stronger effect = higher value;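 also: tested at 1 µM final; 0% = mean of DMSO vehicle wells on each plate; positive means more glutamate uptake than control and negative means less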
[7] = 75Q-TubH aggregate inhibition, S. cerevisiae, yeast (AID 1616); conditions: S. cerevisiae 75Q-TubH polyglutamine aggregation suppression; stronger effect = higher value
[8] = compounds altering viability of human ES cells (AID 493140); conditions: human embryonic stem cell survival screen; stronger effect = higher value;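 also: cells exposed to compounds for four days before counting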
[9] = signal quenchers or enhancers, Cy5 substrate/SSB – biochemical, NIH Clinical Collection, E. coli SSB, artefact control for HCV NS3 helicase inhibitor project (AID 743268); conditions: Cy5-oligo bound E. coli SSB, fluorescence interference
[10] = system: Hepatitis C virus NS3 helicase; assay: blockers of NS3h binding to DNA – biochemical, fluorescence polarization, NIH Clinical Collection, primary screen (AID 743270); conditions: NS3 helicase binding to Cy5-dT15 DNA, stronger effect = higher value, concentration not given here
[11] = biological target: Single-stranded DNA-binding protein (Escherichia coli (strain K12)) (UniProt P0AGE0); assay: SSB-ssDNA binding inhibitors – biochemical, fluorescence polarization, NIH Clinical Collection, counter-screen for HCV NS3 helicase inhibitor project (AID 743271; in the data active = inhibition above about 28%); conditions: E. coli SSB-DNA binding, stronger effect = higher value, concentration not given here
[12] = compounds distorting NS3 helicase fluorescence signal – biochemical, NIH Clinical Collection, artefact control for HCV NS3 helicase inhibitor project (AID 743272); conditions: fluorescence interference counterscreen, HCV NS3 helicase assay; stronger effect = lower value;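 also: HCV NS3 helicase with a Cy5 labelled single stranded DNA probe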
[13] = modulation of C. elegans fzo-1 (AID 1259413);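 also: fzo-1 mutant C. elegans worms in liquid wells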; conditions: C. elegans fzo-1 modulator screen, mean read-out; stronger effect = higher value
[14] = blockers of cellular phospholipid synthesis – cell-based, LOPAC library, screen 4, primary screen (AID 1347384); conditions: animal cells, phospholipid biosynthesis inhibition screen; at 10 µM
[15] = galactose survival enhancers in mitochondrial complex I cybrids – cell-based, galactose medium, ATP luminescence, primary screen (AID 1645843;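 active = z-score of at least 1.8 in each of two replicates, scored against plate mean and spread of sample wells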;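 also: positive z means more ATP and so rescue of galactose-driven cybrid death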); conditions: complex I mutant cybrid cells, 72 h, stronger effect = higher value
[16] = system: F380Y/beta1; assay: BK channel mutant inhibitors and activators – cell-based, U2OS BacMam, thallium flux, beta subunits, selectivity assay, profiling panel (AID 1259406;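 active = thallium flux through the channel raised or lowered by more than 3 SD from vehicle-only wells, actives on both sides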;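 also: initial slope of Thallos dye fluorescence rise after thallium is added; log ratio against the mean of 0.3% DMSO vehicle wells on the same plate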); conditions: U2OS BacMam BK variants, at 30 µM
[17] = system: F380Y/beta4; assay: as above; conditions: U2OS BacMam BK variants, at 30 µM
[18] = system: R275C/beta4; assay: as above; conditions: U2OS BacMam BK variants, at 30 µM
[19] = system: R275C/Slo1WT/beta2; assay: as above; conditions: U2OS BacMam BK variants, at 30 µM

| SMILES | inhibition [1] [%] | score [2] | rescue above control [3] | cytochrome c release ratio [4] | inhibition of aggregation [5] [%] | glutamate uptake change [6] [%] | aggregation suppression score [7] | survival [8] | fluorescence ratio [9] | inhibition [10] | inhibition [11] | fluorescence ratio [12] | mean signal [13] | outcome [14] | z-score [15] | log fold change Tl+ flux [16] | log fold change Tl+ flux [17] | log fold change Tl+ flux [18] | log fold change Tl+ flux [19] |
| --- | --- | --- | --- | --- | --- | --- | --- | --- | --- | --- | --- | --- | --- | --- | --- | --- | --- | --- | --- |
| CC(C)(C)NCC(O)c1cc(O)cc(O)c1 (stereo not given) | 10.1 | 1.33 | -7.82 | 1.15 | 47.9 | 22.8 | 1.5 | 21.1 (inactive) | 1.05 (inactive) | -2.27% (inactive) | -3.53% (inactive) | 1.04 (inactive) | 269 (inactive) | inactive | 0.355 (inactive) and 1.03 (inactive) | -0.0587 (inactive) | -0.0336 (inactive) | 0.00501 (inactive) | -0.0142 (inactive) |
| C=C(CC)C(=O)c1ccc(OCC(=O)O)c(Cl)c1Cl | 6.66 | 0.22 | 6.67 | 0.63 | 30.1 | 5.34 | 0.145 | 25.6 (inactive) | 2.96 (active) | -4.09% (inactive) | 2.57% (inactive) | 0.9 (inactive) | 255 (inactive) | – | -0.85 (inactive) and -0.03 (inactive) | 0.1 (inactive) | 0.0312 (inactive) | -0.0645 (inactive) | 0.0108 (inactive) |
| CC(=O)Nc1nnc(S(N)(=O)=O)s1 | 12.8 | 1.01 | 21.8 | 0.85 | -6.35 | 5.19 | 1.12 | 10.5 (inactive) | 1.01 (inactive) | -1.36% (inactive) | -2% (inactive) | 0.98 (inactive) | 242 (inactive) | inactive | 0.625 (inactive) and 0.37 (inactive) | 0.0405 (inactive) | 0.0426 (inactive) | 0.00614 (inactive) | 0.0491 (inactive) |
| Nc1ccc(S(=O)(=O)c2ccc(N)cc2)cc1 | 2.36 | 0.97 | 9.67 | 0.87 | 66.2 | -16.9 | 1.25 | 11.6 (inactive) | 0.97 (inactive) | -3.18% (inactive) | 0.29% (inactive) | 0.95 (inactive) | 228 (inactive) | – | -0.16 (inactive) | -0.00845 (inactive) | 0.0288 (inactive) | -0.0181 (inactive) | -0.0232 (inactive) |
| CCCNC(C)C(=O)Nc1ccccc1C (stereo not given) | 1.52 | 1.18 | -3.71 | 0.7 | 74.9 | 3.66 | 1.11 | 13.5 (inactive) | 0.103 (active) | -4.09% (inactive) | -0.48% (inactive) | 0.97 (inactive) | 270 (inactive) | inactive | 0.075 (inactive) and 0.325 (inactive) and 0.175 (inactive) | 0.00249 (inactive) | 0.0146 (inactive) | -0.00233 (inactive) | 0.0338 (inactive) |
| CC(C)[N+](C)(CCOC(=O)C1c2ccccc2Oc2ccccc21)C(C)C | 8.5 | 0.96 | 2.24 | 0.77 | 58.5 | -0.12 | 1.09 | 4.92 (inactive) | 1.03 (inactive) | -1.36% (inactive) | 0.29% (inactive) | 0.96 (inactive) | 251 (inactive) | inactive | 0.295 (inactive) and 0.02 (inactive) | -0.0699 (inactive) | -0.0221 (inactive) | -0.0395 (inactive) | -0.0246 (inactive) |
| CC(CN1c2ccccc2Sc2ccccc21)N(C)C (stereo not given) | -21.1 | 1.87 | 27.9 | 0.77 | 66.7 | 9.05 | 1.37 | 1.42 (inactive) | 0.91 (inactive) | -5% (inactive) | 3.34% (inactive) | 0.93 (inactive) | 245 (inactive) | inactive | -1.14 (inactive) and -0.84 (inactive) and -0.715 (inactive) | 0.16 (active) | 0.26 (active) | 0.0949 (inactive) | -0.0568 (inactive) |
| CC[N+](C)(C)c1cccc(O)c1 | 0.97 | 1.45 | -4.06 | 0.79 | 49.4 | -4.41 | 1.27 | 20.2 (inactive) | 1.03 (inactive) | -1.36% (inactive) | 0.29% (inactive) | 0.96 (inactive) | 239 (inactive) | inactive | 0.66 (inactive) and 0.015 (inactive) | -0.0227 (inactive) | 0.00778 (inactive) | -0.0318 (inactive) | 0.00666 (inactive) |
| CCN(CC)CCNC(=O)c1ccc(N)cc1 | -1.81 | 1.26 | 9.03 | 1.74 | 49.4 | -9.57 | 1.03 | 12.9 (inactive) | – | – | – | – | 241 (inactive) | inactive | 0.47 (inactive) and -0.57 (inactive) and 0.345 (inactive) | 0.0223 (inactive) | 0.0227 (inactive) | -0.0764 (inactive) | -0.03 (inactive) |

Source: PubChem BioAssay
